27 compounds from PubChem BioAssay (EPA / NIEHS) can be followed below.

Active and inactive are the calls of the source. The calls were made as follows: active = hit-call score of the fitted dose curve at least 0.9, where 1 is the maximum; inactive = score below 0.9.

Experiment [1] can be described thus: ATG_GRE_CIS: Attagene CIS-FACTORIAL HepG2 Assay for human Glucocorticoid Response Elements (GRE) (AID 2282947). The settings on record: HepG2 GRE cis-reporter, Attagene multiplex mRNA; actives raise or lower the signal. The gist of the method:
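HepG2, transient cis-reporter transfection, 24 h. Reporter mRNA: RT-PCR then CE, fluorescence. Fit both directions vs DMSO.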

Experiment [2] in a line: ATG_M_32_CIS: Attagene CIS-FACTORIAL HepG2 Assay for M32 Transcription Factor (Internal Marker) (AID 2282949).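 Also: background control marker of the multiplexed CIS panel rather than a real target.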 The settings on record: HepG2 Attagene cis-factorial M32 reporter, mRNA; actives raise or lower the signal. The gist of the method: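 Using DMSO as baseline, bidirectional curve fits were applied to reporter mRNA signals. These came from transiently transfected HepG2 cells exposed for 24 h, with RNA analysed by RT-PCR, FAM primer extension, HpaI digestion and CE.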

Experiment [3] is described as follows: ATG_M_06_CIS: Attagene CIS-FACTORIAL HepG2 Assay for M06 Transcription Factor (Internal Marker) (AID 2282950). The settings on record: HepG2 Attagene CIS-FACTORIAL M06 internal marker reporter; actives raise or lower the signal. The gist of the method:
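Steps: transfect HepG2 with multiplexed cis-element reporter constructs; dose chemical 24 h; extract RNA with DNase treatment; reverse-transcribe, PCR-amplify, 6-FAM label, HpaI digest; separate fragments by capillary electrophoresis. Activity fitted both directions versus DMSO.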

Experiment [4] concerns the target Hypoxia-inducible factor 1-alpha (Homo sapiens) (UniProt Q16665). Briefly: ATG_HIF1a_CIS: Attagene CIS-FACTORIAL HepG2 Assay for human Hypoxia Inducible Factor 1 (HIF1A) (AID 2282951). The settings on record: HepG2 Attagene cis-factorial HIF1a reporter transcription; actives raise or lower the signal. The gist of the method: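 HepG2 cells transiently transfected with multiplexed cis-promoter reporter units; reporter mRNA read 24 h after dosing by RT-PCR, 6-FAM primer-extension labelling, HpaI digestion and capillary electrophoresis. Bidirectional fit versus DMSO baseline.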

In experiment [5] the target is Hepatocyte nuclear factor 6 (Homo sapiens) (UniProt Q9UBC0). Put plainly: ATG_HNF6_CIS: Attagene CIS-FACTORIAL HepG2 Assay for human Hepatocyte Nuclear Factor 6 (HNF6) (AID 2282952). The settings on record: HepG2 Attagene cis-factorial HNF6 reporter transcription; actives raise or lower the signal. The gist of the method:
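First, HepG2 cells were transfected with the multiplexed cis reporter library and dosed with chemical for 24 h. Next, RNA was reverse-transcribed, PCR-amplified and fluorescently labelled. Finally, HpaI-digested fragments were read by capillary electrophoresis.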

In experiment [6] the target is Heat shock factor protein 1 (Homo sapiens) (UniProt Q00613). Put plainly: ATG_HSE_CIS: Attagene CIS-FACTORIAL HepG2 Assay for human Heat Shock Transcription Factor 1 (HSE) (AID 2282953). The settings on record: HepG2 HSE cis-reporter, Attagene RNA transcription; actives raise or lower the signal. The gist of the method: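 Cells were transfected with cis-element-driven reporter constructs, dosed for 24 h, then total RNA was reverse-transcribed and reporter cDNA amplified, FAM-labelled and digested with HpaI. Fragments were resolved by capillary electrophoresis; gain or loss was fitted against DMSO.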
Sequence of Heat shock factor protein 1 (Homo sapiens) (Q00613 whole entry, looked up, the tested form may be a part): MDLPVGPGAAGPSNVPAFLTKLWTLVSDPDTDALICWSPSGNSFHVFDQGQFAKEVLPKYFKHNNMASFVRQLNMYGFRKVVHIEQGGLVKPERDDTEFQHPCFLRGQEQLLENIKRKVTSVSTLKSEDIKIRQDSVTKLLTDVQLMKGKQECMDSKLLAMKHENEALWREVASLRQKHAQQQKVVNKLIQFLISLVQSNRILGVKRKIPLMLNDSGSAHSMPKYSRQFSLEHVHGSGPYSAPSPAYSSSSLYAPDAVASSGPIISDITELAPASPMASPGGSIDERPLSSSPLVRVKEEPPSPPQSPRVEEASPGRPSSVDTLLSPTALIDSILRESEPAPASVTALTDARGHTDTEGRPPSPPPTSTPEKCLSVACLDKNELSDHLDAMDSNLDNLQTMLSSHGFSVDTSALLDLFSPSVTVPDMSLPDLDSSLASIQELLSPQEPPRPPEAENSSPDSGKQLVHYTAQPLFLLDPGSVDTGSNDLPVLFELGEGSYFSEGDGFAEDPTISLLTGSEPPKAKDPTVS

A short description of experiment [7]: ATG_MRE_CIS: Attagene CIS-FACTORIAL HepG2 Assay for human Metal Responsive Element (MRE) (AID 2282954). The settings on record: HepG2 MRE cis-reporter transcription, Attagene multiplex; actives raise or lower the signal. The method, boiled down:
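Readout: capillary electrophoresis of 6-FAM-labelled, HpaI-digested RT-PCR reporter products. System: HepG2 cells carrying transient multiplexed cis reporters, dosed 24 h. Analysis: bidirectional fit, DMSO baseline.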

The nature of experiment [8]: ATG_PBREM_CIS: Attagene CIS-FACTORIAL HepG2 Assay for human Phenobarbital-responsive Enhancer Module (PBREM) (AID 2282955). The settings on record: HepG2 PBREM cis-reporter, Attagene multiplexed transcription; actives raise or lower the signal. The method, boiled down:
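HepG2 cells transiently transfected with multiple cis-regulated reporter transcription units; endogenous factor activity at the PBREM element measured as reporter mRNA 24 h after dosing, via RT-PCR and capillary electrophoresis of fluorescent fragments; bidirectional fitting versus DMSO.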

Experiment [9] addresses Paired box protein Pax-6 (Homo sapiens) (UniProt P26367). Briefly: ATG_Pax6_CIS: Attagene CIS-FACTORIAL HepG2 Assay for human Paired Box 6 (PAX6) (AID 2282956). The settings on record: HepG2 CIS-FACTORIAL PAX6 reporter transcription, RNA readout; actives raise or lower the signal. The method, boiled down:
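DMSO-referenced bidirectional fits of reporter mRNA fluorescence; HepG2 with transient cis-promoter MRTUs, 24 h post-dose, RT-PCR plus capillary electrophoresis detection.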

A short description of experiment [10]: ATG_ISRE_CIS: Attagene CIS-FACTORIAL HepG2 Assay for human Interferon Regulatory Factor 1 (IRF1) binding to an Interferon-Stimulated Response Element (ISRE) (AID 2282948). The settings on record: HepG2 ISRE cis-reporter (Attagene), mRNA transcription readout; actives raise or lower the signal. The gist of the method: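 Uses HepG2 liver cells transfected with cis-regulated reporters and measures mRNA 24 h post-dosing through RT-PCR, primer-extension labelling and capillary electrophoresis, with DMSO as negative control.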

Sequence of Paired box protein Pax-6 (Homo sapiens) (P26367 whole entry, looked up): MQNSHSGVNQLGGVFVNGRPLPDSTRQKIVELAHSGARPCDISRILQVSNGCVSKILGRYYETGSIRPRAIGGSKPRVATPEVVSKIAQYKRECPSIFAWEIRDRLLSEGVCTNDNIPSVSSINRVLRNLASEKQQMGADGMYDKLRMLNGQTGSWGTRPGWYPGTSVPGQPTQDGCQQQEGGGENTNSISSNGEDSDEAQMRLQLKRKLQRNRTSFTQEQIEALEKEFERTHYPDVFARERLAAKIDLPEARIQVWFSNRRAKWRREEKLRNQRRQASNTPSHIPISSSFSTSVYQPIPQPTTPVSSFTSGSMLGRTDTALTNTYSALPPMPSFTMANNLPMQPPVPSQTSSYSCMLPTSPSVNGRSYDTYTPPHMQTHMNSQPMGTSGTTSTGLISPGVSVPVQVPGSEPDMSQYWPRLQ
Sequence of Hepatocyte nuclear factor 6 (Homo sapiens) (Q9UBC0 whole entry, looked up, the tested form may be a part): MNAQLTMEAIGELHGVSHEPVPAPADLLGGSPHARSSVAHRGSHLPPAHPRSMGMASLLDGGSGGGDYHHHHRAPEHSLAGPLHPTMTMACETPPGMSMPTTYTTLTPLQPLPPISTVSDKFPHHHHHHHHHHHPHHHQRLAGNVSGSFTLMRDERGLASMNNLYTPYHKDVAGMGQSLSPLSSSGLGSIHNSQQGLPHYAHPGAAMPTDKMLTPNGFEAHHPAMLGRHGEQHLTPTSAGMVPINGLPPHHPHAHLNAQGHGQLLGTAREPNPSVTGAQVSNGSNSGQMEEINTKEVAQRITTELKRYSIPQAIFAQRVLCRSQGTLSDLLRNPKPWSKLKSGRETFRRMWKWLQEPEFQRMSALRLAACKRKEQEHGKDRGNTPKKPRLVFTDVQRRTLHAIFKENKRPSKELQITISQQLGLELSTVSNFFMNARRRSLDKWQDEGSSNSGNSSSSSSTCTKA
Sequence of Hypoxia-inducible factor 1-alpha (Homo sapiens) (Q16665 whole entry, looked up): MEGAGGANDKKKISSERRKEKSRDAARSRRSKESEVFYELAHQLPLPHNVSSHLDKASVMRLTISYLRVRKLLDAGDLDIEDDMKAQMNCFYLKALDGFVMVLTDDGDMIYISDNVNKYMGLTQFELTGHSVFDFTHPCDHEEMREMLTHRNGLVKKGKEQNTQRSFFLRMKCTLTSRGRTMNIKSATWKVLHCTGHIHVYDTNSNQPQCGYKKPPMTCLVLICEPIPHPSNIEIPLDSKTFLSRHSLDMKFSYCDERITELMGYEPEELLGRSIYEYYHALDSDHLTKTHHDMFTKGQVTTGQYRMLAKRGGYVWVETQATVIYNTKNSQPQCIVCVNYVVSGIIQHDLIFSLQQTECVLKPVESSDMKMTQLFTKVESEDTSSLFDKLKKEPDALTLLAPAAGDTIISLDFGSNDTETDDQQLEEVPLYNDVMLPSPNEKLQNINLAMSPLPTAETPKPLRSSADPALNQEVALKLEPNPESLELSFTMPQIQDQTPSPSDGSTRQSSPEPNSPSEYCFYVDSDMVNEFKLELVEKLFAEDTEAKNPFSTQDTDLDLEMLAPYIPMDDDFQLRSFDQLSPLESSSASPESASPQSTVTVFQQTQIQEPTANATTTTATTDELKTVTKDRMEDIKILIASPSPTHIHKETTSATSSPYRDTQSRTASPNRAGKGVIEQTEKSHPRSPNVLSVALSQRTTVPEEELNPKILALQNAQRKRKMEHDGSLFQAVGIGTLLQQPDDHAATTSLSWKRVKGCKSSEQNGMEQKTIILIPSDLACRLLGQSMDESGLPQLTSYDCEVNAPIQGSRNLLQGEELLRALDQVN

On to `COC(=O)c1ccc([N+](=O)[O-])cc1`, for which the outcome in experiment [1], in [2], in experiment [3], in [4], in experiment [5] and in experiment [6] was inactive. The compound was called inactive in experiment [7], in experiment [8] and in experiment [9].
Turning to `CCCCCCCC/C=C\CCCCCCCC(=O)OCC`, the outcome in experiment [1], in experiment [10], in experiment [4], in experiment [5], in experiment [6] and in experiment [7] was inactive. For the same compound, the outcome in experiment [8] and in [9] was inactive.
Turning to `CCCCCCC(C)(C)S`, the call in experiment [1], in [10], in [3], in experiment [4], in experiment [5] and in [6] was inactive. Moreover, the call in experiment [7], in [8] and in experiment [9] was inactive.
Broadly, the AC50 is the concentration at which the activity in the assay is half-maximal. On to `O=C(Nc1ccc2c(c1)Cc1ccccc1-2)C(F)(F)F`, for which the outcome in [1], in experiment [10], in experiment [5], in experiment [6], in [7] and in experiment [8] was inactive. In addition, the outcome in [9] was inactive. In addition, the AC50 in experiment [4] was 22.6 µM (active).
For the compound `CCc1cc(C(C)(C)C)c(O)c(C(C)(C)C)c1`, the result in [1], in experiment [10], in experiment [3], in experiment [4], in [5] and in experiment [6] was inactive. Further, the compound was called inactive in [7], in [8] and in experiment [9].
Regarding `CCOC(=O)COC(=O)c1cc(Oc2ccc(C(F)(F)F)cc2Cl)ccc1[N+](=O)[O-]`, the compound was called inactive in experiment [10], in [2], in experiment [3], in [4], in experiment [5] and in experiment [6]. The outcome in experiment [7], in experiment [8] and in experiment [9] was inactive.
For `CCOc1ccc(NC(=O)CC(C)O)cc1` (stereo unspecified), the compound was classed as inactive in experiment [10], in experiment [2], in [3], in experiment [4], in experiment [5] and in experiment [6]. Also, the call in experiment [7] and in experiment [9] was inactive.
With `O=c1[nH]c(=O)c2cn[nH]c2[nH]1`, the compound was classed as inactive in experiment [10], in [2], in experiment [3], in [4], in experiment [5] and in [6]. In addition, the call in [7], in experiment [8] and in experiment [9] was inactive.
As for `OCCc1ccccc1`, the outcome in experiment [10], in experiment [2], in experiment [3], in [4], in experiment [5] and in experiment [6] was inactive. Besides, the compound was classed as inactive in experiment [7] and in experiment [9].
On to `CCCCC(CC)(CO)CO`, for which the outcome in experiment [10], in experiment [2], in [3], in [4], in [5] and in experiment [6] was inactive. The compound was called inactive in experiment [7], in [8] and in experiment [9].
With `CN(C)C(=O)Nc1ccc(Oc2ccc(Cl)cc2)cc1`, the compound was classed as inactive in experiment [10], in experiment [2], in experiment [3], in experiment [4], in experiment [5] and in experiment [7]. Also, the result in experiment [8] and in [9] was inactive. In addition, the AC50 in [6] was 181 µM (active).
As for `CC(=O)c1ccccn1`, the compound was called inactive in experiment [10], in experiment [2], in [3], in [4], in experiment [5] and in experiment [6]. Moreover, the outcome in [7], in [8] and in experiment [9] was inactive.
As for `CCOc1ccccc1O`, the compound was called inactive in experiment [10], in experiment [2], in experiment [3], in experiment [4], in [5] and in experiment [6]. For the same compound, the compound was called inactive in experiment [7], in experiment [8] and in experiment [9].
Regarding `CCOC(=O)C(C#N)=C(c1ccccc1)c1ccccc1`, the outcome in [10], in experiment [2], in experiment [3] and in experiment [5] was inactive. In addition, the AC50 in [4] is 19.8 µM (active); in experiment [6], 149 µM (active); in [7] it was 86.9 µM (active); in experiment [8], 2.07 µM (active); in [9], 35.1 µM (active).
As to `CCOC(=O)CC(C)O` (stereo unspecified), the result in experiment [10], in experiment [2], in experiment [3], in experiment [4], in experiment [5] and in experiment [6] was inactive. Further, the result in experiment [7], in [8] and in experiment [9] was inactive.
For the compound `O=C(O)c1ccc(O)cc1`, the call in [10], in experiment [2], in [3], in experiment [4], in [5] and in experiment [6] was inactive. Moreover, the call in [7], in experiment [8] and in experiment [9] was inactive.
`C=C(C)C(=O)OCCOCCOCCOCCOC(=O)C(=C)C`: the call in experiment [10], in experiment [2], in [3], in experiment [4], in [5] and in experiment [6] was inactive. Also, the compound was called inactive in experiment [7], in [8] and in experiment [9].
Turning to `CCCCC(CC)COC(C)=O` (stereo unspecified), the result in [10], in experiment [2], in experiment [3], in experiment [4], in [5] and in experiment [6] was inactive. The result in experiment [7], in experiment [8] and in [9] was inactive.
On to `C=C(C)C(=O)OCCOC1CC2CC1C1C=CCC21` (stereo unspecified), for which the result in experiment [10], in experiment [2], in [3], in [4], in experiment [5] and in experiment [6] was inactive. For the same compound, the call in [7], in experiment [8] and in [9] was inactive.
Turning to `C[Si]1(C)O[Si](C)(C)O[Si](C)(C)O1`, the result in [10], in experiment [2], in [3], in experiment [4], in [5] and in [6] was inactive. The call in experiment [7], in experiment [8] and in [9] was inactive.
Consider `Cc1cccc(Nc2ccccc2)c1`, for which the compound was called inactive in experiment [10], in experiment [2], in experiment [3], in experiment [4], in experiment [5] and in experiment [8]. For the same compound, the AC50 is 162 µM (active) in experiment [6], 135 µM (active) in experiment [7] and 120 µM (active) in experiment [9].
On to `CCOC(=O)CCc1ccccc1`, for which the compound was classed as inactive in experiment [10], in [2], in experiment [3], in experiment [4], in experiment [5] and in experiment [6]. The result in [7] and in experiment [9] was inactive.
`COc1cc([C@@H]2c3cc4c(cc3[C@@H](O[C@@H]3O[C@@H]5CO[C@@H](C)O[C@H]5[C@H](O)[C@H]3O)[C@H]3COC(=O)[C@H]23)OCO4)cc(OC)c1O`: the compound was classed as inactive in experiment [10], in experiment [2], in experiment [3], in experiment [4], in experiment [5] and in experiment [6]. For the same compound, the outcome in experiment [7], in experiment [8] and in experiment [9] was inactive.
In the case of `Cc1ccc(C)o1`, the outcome in [10], in experiment [2], in experiment [3], in experiment [4], in [5] and in experiment [6] was inactive. Further, the compound was classed as inactive in [7], in [8] and in [9].
Consider `c1ccc2[nH]cnc2c1`, for which the outcome in experiment [10], in experiment [2], in experiment [3], in experiment [4], in experiment [5] and in experiment [6] was inactive. Further, the outcome in experiment [7], in experiment [8] and in experiment [9] was inactive.
As for `CC(=O)CC(=O)Nc1ccccc1`, the result in experiment [10], in experiment [2], in experiment [3], in experiment [5], in [6] and in experiment [7] was inactive. For the same compound, in experiment [9], the result was inactive. The AC50 in experiment [4] was 24.2 µM (active).
Regarding `CC/C=C\CCOC(=O)CC`, the result in experiment [10], in [2], in [3], in experiment [4], in experiment [5] and in [6] was inactive. Besides, the outcome in experiment [7] and in [9] was inactive.
